Screening data as filed in PubChem.
tim23-1 inh – inhibits growth of tim23-1 mutant yeast | inhibition, % at 20 µM | S. cerevisiae tim23-1 growth, BacTiter-Glo luminescence, 24 h | 1.3% of 330,000 active;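 active = growth inhibition of the mutant yeast at or above 50%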;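 also: temperature-sensitive mutant grown at 25 °C; plate controls were DMSO-treated mutant yeast for no effect and medium wells lacking yeast for full effect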
tim10-1 inh – inhibits growth of tim10-1 mutant yeast; S. cerevisiae tim10-1 ts strain growth, BacTiter-Glo, 24 h; inhibition, % at 20 µM; 2.2% of 330,000 active; AID 463190;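 active = inhibition of at least 40%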;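 also: mutant grown at 25 °C; 0% = DMSO wells with yeast and 100% = wells holding no yeast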
TIM10 inh – growth inhibitors of TIM10 yeast strain; 1.4% of 330,000 active; inhibition, % at 10 µM; S. cerevisiae TIM10 strain growth, BacTiter-Glo luminescence, 24 h;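 active = inhibition of 40% or more at the single tested concentration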;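 also: wild-type TIM10 isogenic control strain grown at permissive 25 °C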
NLRP3 yeast inh – blocks the NALP3 inflammasome reconstituted in yeast. Yeast reconstituted NLRP3/ASC/caspase-1, beta-gal luminescence, 24 h. inhibition, % at 10 µM. 0.39% of 330,000 active;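 active = inhibition of 50% or more; inactive = inhibition below 50%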;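 also: plate controls were induced DMSO wells for no effect and uninduced yeast grown without galactose for full effect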
NALP1 yeast inh – blocks the NALP1 inflammasome reconstituted in yeast; S. cerevisiae NALP1/ASC/caspase-1 growth, X-gal OD620, 72 h; inhibition, % at 10 µM; 0.61% of 280,000 active; in the data active = inhibition mostly above about 24%, no sharp cut-off; inactive = mostly below about 32%
The depositor's hits bear a star; · = no result shown. Only some compounds are listed: those with a hit (about 4% of all), similar ones and a draw of the others.

SMILES	tim23-1 inh	tim10-1 inh	TIM10 inh	NLRP3 yeast inh	NALP1 yeast inh
COc1ccc(/C=N\NC(=O)COc2ccc(C(C)(C)C)cc2)cc1Cn1nc(C)cc1C	0.3	-9.3	0.4	17.5	37.7*
Cc1ccc(NC(=O)CNC(=O)c2ccco2)c(Cl)c1	2.7	1.4	-3.5	15.7	19.6
C=CCN1C(=O)c2oc3ccccc3c(=O)c2C1c1ccc(O)c(OC)c1 (centres undefined)	10.7	6.1	-4.1	5.6	37.6*
CCCOC1CCCN(C(=O)c2ccc(OC3CCN(Cc4ccccn4)CC3)cc2)C1 (centres undefined)	3.9	-2.6	1.5	13.0	13.7
Cc1cccc(OCC(=O)NCCCNC(=O)c2ccncc2)c1	8.9	0.9	-0.4	16.7	8.9
O=C1CN(C(=O)COC(=O)c2ccccc2Br)c2ccccc2N1	0.1	14.8	12.3	8.3	·
CN(C)/C=C(\C#N)c1nc2ccccc2[nH]1	13.4	-17.2	7.9	12.9	0.5
CCCCN(Cc1ccccc1)C(=O)C1CCN(S(=O)(=O)c2c(C)noc2C)CC1	15.7	11.7	17.1	3.7	37.1*
COc1ccc(NC(=O)c2cc3cccc(OC)c3oc2=Nc2ccc(C(=O)O)cc2)cc1OC	·	·	·	·	28.4*
Cc1nc2c(O)cccc2cc1CO	7.2	15.0	-14.8	13.5	35.7*
Cc1ccc(S(=O)(=O)c2cc3c(=O)n4ccccc4nc3n(CCc3ccccc3)c2=N)cc1	9.1	8.1	2.2	-5.5	31.7*
O=C(CN(Cc1ccccc1Cl)C(=O)c1csnn1)NC1CCCC1	7.5	-5.0	1.5	10.3	-12.1
N#Cc1ccc(C(=O)CN2CCN(c3ccccc3)CC2)cc1	5.4	-3.3	-3.9	15.9	18.7
COC(=O)c1[nH]c2c(c1C)C(=O)CCC2	-10.2	-17.0	-19.7	8.1	33.4*
N=c1occ(C(=O)c2cc(F)ccc2O)cc1C(=O)NC1CCCCC1	2.6	-11.0	-9.2	21.0	5.3
CC1(C)CC2CC(C)(CN2C(=S)Nc2ccccc2)C1 (centres undefined)	32.0	3.2	21.2	-5.1	2.5
COc1ccccc1NS(=O)(=O)CC12CCC(CC1=O)C2(C)C (centres undefined)	4.0	7.6	8.1	0.6	41.5*
COc1ccc(CNC(=O)CN(c2ccccc2)S(=O)(=O)N(C)C)cc1	5.6	-2.7	1.9	3.4	11.1
CC(=O)c1c(O)c2ccccc2n(C(C)C)c1=O	26.8	20.4	-18.4	-7.0	31.1*
CCN(CC)CC(C(=O)N(CC)CC)P(=O)(c1ccccc1)c1ccccc1 (centres undefined)	11.7	11.6	11.6	21.1	41.6*
CN(C)CCN(C(=O)/C=C/c1cccs1)c1nc2c(F)cc(F)cc2s1	16.9	27.2	27.1	31.1	59.0*
O=C(COC(=O)c1cccc(F)c1)Nc1ccc(Cl)cn1	-6.3	-7.9	-8.8	21.3	·
O=C(CCN1C(=O)COc2ccccc21)NCCN1CCN(c2ccccc2F)CC1	1.3	-14.6	-22.4	24.6	31.7*
CC(C)(C)n1nnnc1C(c1ccc(Cl)cc1)N1CCCc2ccccc21 (centres undefined)	45.2	37.4	28.2	10.1	29.2
S=C(NCCc1ccccc1)Nc1ccc(Cl)cc1	36.0	10.6	21.1	41.3	21.9
SMILES	tim23-1 inh	tim10-1 inh	TIM10 inh	NLRP3 yeast inh	NALP1 yeast inh
CCOC(=O)c1c(NC(N)=O)sc(C)c1C	16.8	14.5	10.6	12.9	19.5
COc1cc(C(=O)NCCc2cc3c(OC)ccc(OC)c3[nH]c2=O)cc(OC)c1OC	13.0	10.5	16.4	-12.1	6.6
S=C(NCC1CCCO1)NC12CC3CC(CC(C3)C1)C2 (centres undefined)	4.8	13.5	-11.2	22.3	19.8*
COc1ccc2c(c1OC)C(=O)OC2Nc1nc(-c2ccc(-c3ccccc3)cc2)cs1 (centres undefined)	45.1	2.7	30.5	19.5	58.1*
COc1ccc(/C=N/NC(=O)c2ccc(N(C)S(=O)(=O)c3ccccc3)cc2)cc1OC	10.6	9.7	3.2	12.0	14.5
CCOC(=O)C1(Cc2cccc(OC)c2)CCN(Cc2cccn2-c2nccs2)CC1	19.9	22.4	-5.2	17.5	39.3*
CCN(CC)CCN1C(=O)C(=O)/C(=C(/O)c2ccc(S(=O)(=O)N3CCOCC3)cc2)C1c1ccc(C(C)(C)C)cc1 (centres undefined)	15.6	10.3	-4.6	8.6	-11.7
Cc1cccc(NC(=O)N2CCC(NC(=O)C3CCCCC3)CC2)c1	-0.7	-17.9	9.4	20.6	17.9
CN(Cc1ccccc1)C(=S)NC(=O)c1ccc(-c2ccccc2)cc1	6.0	11.0	8.4	22.4	4.4
Nc1nonc1-n1nnc(C(=O)N/N=C/c2ccc(OCc3ccccc3F)cc2)c1CNc1ccccc1	-3.8	0.2	11.6	17.2	11.0
CC(NC(=O)c1ccco1)C(=O)N1CCc2ccccc2C1 (centres undefined)	-15.0	-20.2	-37.1	13.4	43.0*
CSc1cccc(NC(=O)c2[nH]c(C)c(C(C)=O)c2C)c1	31.8	33.0	21.8	11.9	11.5
CSc1nc2c(c(=O)n1-c1ccc(C)cc1)SCC2	18.9	23.4	2.4	22.6	27.6*
CCOC(=O)c1cc(NC(=O)N(CC)CC)c(C)nc1C	1.0	10.8	-10.5	4.8	37.2*
CC1(C)C2CCC1(CS(=O)(=O)N1CCC(C(=O)O)CC1)C(=O)C2 (centres undefined)	1.0	10.3	2.9	-16.0	-16.0
Nc1nc(-c2ccc(F)cc2)cs1	21.8	-1.8	1.0	12.8	13.8
Cc1ccc(NC(=O)CSCC(=O)Nc2nnc(C3CC3)s2)cc1	-2.2	-9.0	-8.8	8.8	·
Cc1ccc(NC(=S)NCC2CCCO2)cc1 (centres undefined)	14.1	11.2	-1.3	-1.3	32.9*
O=C1CN(C(=O)COC(=O)CNS(=O)(=O)/C=C/c2ccccc2)c2ccccc2N1	8.6	-2.3	10.5	12.4	33.5*
CCOC(=O)C1CCCN(C(=O)Nc2c(-c3ccccc3)noc2C)C1 (centres undefined)	-12.4	-5.8	2.3	9.7	36.1*
O=c1[nH]cnc(O)c1C(c1ccc2c(c1)OCO2)c1c(O)nc[nH]c1=O	5.3	-17.2	-7.6	15.7	28.5*
O=C1c2ccccc2C(=O)c2c1ccc1c(=O)n(-c3ccccc3)[nH]c21	4.1	23.0	15.5	20.1	32.3
CC(C)Cc1nc(SCC(=O)N2CC(C)OC(C)C2)c2c(=O)n(C)c(=O)n(C)c2n1 (centres undefined)	25.0	22.1	13.1	6.2	3.1
Fc1ccccc1NC(=S)NCc1ccccc1	9.8	16.7	12.9	2.3	8.4
